Results: PubChem BioAssay (NCATS)
Inconclusive results are not listed. Calls of active or inactive are those of the source. Calls come from the whole dose curve; as a rule, active = well fitted cell-killing curve with a large enough effect; inconclusive = small, poorly fitted or top-dose-only effect, or effect the other way; inactive = flat fitted curve, though single readings scatter.

How the values were obtained:
Test in all cases: Primary qHTS to identify gynecologic anti-cancer compounds using libraries of approved drugs and bioactive compounds (AID 1345084); note: nearly all actives have a fitted effect of over 55% in size
Details in all cases: Gynecologic cancer cell panel viability, ATPlite luminescence, 48 h; series mostly up to 57.5 µM
[1] = tested on: OV90
Outline: (§1)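 Cell viability after 48 h drug treatment, ATPlite luminescence readout; five doses.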

[2] = tested on: PA-1
Outline: as §1

[3] = tested on: SKOV3
Outline: as §1

[4] = tested on: Tov-21-G
Outline: as §1

[5] = tested on: Tov112D
Outline: as §1
% is set by controls: 0 for no effect and ±100 for the full control effect; potency is the fitted concentration of half-maximal effect.

O=C(/C=C/c1ccc(O)c(O)c1)O[C@@H]1[C@@H](O)[C@H](OC2CCCCC2O)O[C@H](CO)[C@H]1O (stereo partly drawn)
inactive: Potency [1] | Potency [2] | Potency [3] | Potency [4] | Potency [5]

Oc1ccc(CC2NCCc3cc(O)c(O)cc32)cc1 (stereo not drawn)
inactive: Potency [1] | Potency [2] | Potency [3] | Potency [4] | Potency [5]

C=CC(C)(O)CC/C=C(\C)COC1O[C@H](CO)[C@@H](O)[C@H](O)[C@H]1O (stereo partly drawn)
inactive: Potency [1] | Potency [2] | Potency [3] | Potency [4] | Potency [5]

CC1(C)C2CC[C@@]34CC(CC[C@H]3[C@]2(C)CC[C@@H]1O[C@@H]1O[C@H](CO)[C@@H](O)[C@H](O)[C@H]1O)[C@](C)(O)C4 (stereo partly drawn)
inactive: Potency [1] | Potency [2] | Potency [3] | Potency [4] | Potency [5]

CCC/C=C/C=C/C1CC(O)C(O)C(=O)C1CO (stereo not drawn)
inactive: Potency [1] | Potency [2] | Potency [3] | Potency [4] | Potency [5]

CC1=CC(=O)C2C(C)(C)CCC[C@]2(C)[C@H]1CC[C@H](C)CC(=O)O (stereo partly drawn)
inactive: Potency [1] | Potency [2] | Potency [3] | Potency [4] | Potency [5]

O=C(CC1CC(c2ccc(F)cc2F)=NO1)N1CCOCC1 (stereo not drawn)
inactive: Potency [1] | Potency [2] | Potency [3] | Potency [4] | Potency [5]

CCC(C)/C=C(C)/C=C/C1=CC2=CC(=O)C(C)(O)C(OC(C)=O)C2CO1 (stereo not drawn)
inactive: Potency [1] | Potency [2] | Potency [3] | Potency [4] | Potency [5]

COC(=O)C1=CO[C@@H](O[C@@H]2O[C@H](CO)[C@@H](O)[C@H](O)[C@H]2O)/C(=C\CO)[C@@H]1CC(=O)OCCc1ccc(O)cc1
inactive: Potency [1] | Potency [2] | Potency [3] | Potency [4] | Potency [5]

Cc1occc(=O)c1O[C@@H]1O[C@H](CO[C@@H]2OC[C@](O)(CO)[C@H]2O)[C@@H](O)[C@H](O)[C@H]1O
inactive: Potency [1] | Potency [2] | Potency [3] | Potency [4] | Potency [5]

Cc1cccc(-c2nn3c(c2-c2ccnc4ccc(C(N)=O)cc24)CCC3)n1
inactive: Potency [1] | Potency [2] | Potency [3] | Potency [4]

COC(=O)C1=CO[C@@H](O[C@@H]2O[C@H](CO)[C@@H](O)[C@H](O)[C@H]2O)[C@@H]2[C@@H](C)[C@@H](OC(=O)/C=C/c3ccccc3)[C@@H](O)[C@H]12
inactive: Potency [1] | Potency [2] | Potency [3] | Potency [4] | Potency [5]

C=C1[C@H](OC(C)=O)[C@H]2[C@@H](OC(=O)c3ccccc3)[C@@H](C)C[C@]2(O)[C@@H](OC(C)=O)[C@H](C)/C=C/C(C)(C)C(=O)[C@H](OC(C)=O)[C@H]1OC(C)=O
inactive: Potency [1] | Potency [2] | Potency [3] | Potency [4] | Potency [5]

CC/C=C\[C@H](O)[C@H](O)C1=C(C)C(=O)[C@]2(O1)C(=O)N[C@@](O)(C(=O)c1ccccc1)[C@@H]2O
inactive: Potency [1] | Potency [2] | Potency [3] | Potency [4] | Potency [5]

CC(C)=CC[C@H]1O[C@]2(O)C([C@H]3CCC4[C@@]5(C)CC[C@H](O[C@@H]6O[C@H](CO)[C@H](O)[C@H](O[C@@H]7O[C@H](CO)[C@@H](O)[C@H](O)[C@H]7O)[C@H]6O[C@@H]6O[C@@H](C)[C@H](O)[C@@H](O)[C@H]6O)C(C)(C)C5CC[C@@]4(C)[C@]3(C)[C@H]2O)[C@@]1(C)O (stereo partly drawn)
inactive: activity change, negative = cytotoxicity [1] -2.06% [at 11.6 µM] | activity change, negative = cytotoxicity [2] 0.425% [at 11.6 µM] | activity change, negative = cytotoxicity [3] 28% [at 11.6 µM] | activity change, negative = cytotoxicity [4] -2.04% [at 11.6 µM] | activity change, negative = cytotoxicity [5] 6.89% [at 11.6 µM]

Cn1cc(CCn2cnc(-c3cnn(C)c3)c2-c2ccc(C#N)cc2)cn1
inactive: Potency [1] | Potency [2] | Potency [3] | Potency [4] | Potency [5]

CC[C@H]1OC(=O)[C@H](C)[C@@H](O[C@H]2C[C@@](C)(OC)[C@@H](O)[C@H](C)O2)C(C)[C@@H](O[C@@H]2O[C@H](C)C[C@H](N(C)C)[C@H]2O)[C@](C)(O)C[C@@H](C)CN(C)[C@H](C)[C@@H](O)[C@]1(C)O (stereo partly drawn)
inactive: Potency [1] | Potency [2] | Potency [3] | Potency [4] | Potency [5]

CO[C@@H]1[C@]2(O)C(=O)N3/C=C\C(C)(C)c4[nH]c5ccccc5c4/C=C\3C(=O)N2[C@]23[C@H](CO)C(C)(C)N2c2ccccc2[C@]13O
inactive: Potency [1] | Potency [2] | Potency [3] | Potency [4] | Potency [5]

CC1(C)C[C@H](O)C[C@@]2(C)[C@H]1[C@H](O)C=C1COC(=O)[C@@]12O
inactive: Potency [1] | Potency [2] | Potency [3] | Potency [4] | Potency [5]

COc1c(C)c(OCC(O)C(C)(C)O)cc2c1CNC2=O (stereo not drawn)
inactive: Potency [1] | Potency [2] | Potency [3] | Potency [4] | Potency [5]

CC1(C(=O)O)CCCC2(C)C3CCC4CC3(CCC12)CC4C(=O)O (stereo not drawn)
inactive: Potency [1] | Potency [2] | Potency [3] | Potency [4] | Potency [5]

CCOC(=O)C1=C(N)Oc2ccc(Cl)cc2C1C(C#N)C(=O)OCC (stereo not drawn)
inactive: Potency [1] | Potency [2] | Potency [3] | Potency [4] | Potency [5]

COc1cc(OC)cc(-c2ccc3c(-c4ccc(F)cc4)[nH]nc3n2)c1
inactive: Potency [1] | Potency [2] | Potency [3] | Potency [4] | Potency [5]

CC1(C)CC[C@]2(C(=O)O)CC[C@]3(C)C(=CCC4[C@@]5(C)C[C@@H](O)[C@H](O)[C@](C)(CO)C5CC[C@]43C)[C@@H]2[C@@H]1O (stereo partly drawn)
inactive: Potency [1]

C/C=C(/C)C(=O)O[C@@H]1C[C@@H](OC(=O)/C(C)=C\C)[C@@]2(C)C3C(=O)C=C(C)C2C3C1(C)C
inactive: Potency [1] | Potency [2] | Potency [3] | Potency [4] | Potency [5]

COC(=O)[C@H](Cc1cccc(C(=N)N)c1)[C@@H](C)NC(=O)c1ccc(-c2cc[n+]([O-])cc2)cc1
inactive: Potency [1] | Potency [2] | Potency [3] | Potency [4] | Potency [5]

CC1CCC2(C(=O)OC3OC(CO)C(O)C(O)C3O)CCC3(C)C(=CCC4C5(C)CCC(O)C(C)(CO)C5CCC43C)C2C1(C)O (stereo not drawn)
inactive: Potency [1] | Potency [2] | Potency [3] | Potency [4] | Potency [5]

C=C(CCO[C@@H]1O[C@H](CO)[C@@H](O)[C@H](O)[C@H]1O)C(=O)O
inactive: Potency [1] | Potency [2] | Potency [3] | Potency [4] | Potency [5]

COC(=O)[C@@H](NC(=O)[C@H](CC(C)C)NC(=O)N(Cc1ccccc1)C[C@@H](O)[C@H](Cc1ccccc1)NC(=O)OC(C)(C)C)C(C)C
inactive: activity change, negative = cytotoxicity [1] -5.58% [at 11.6 µM] | activity change, negative = cytotoxicity [2] 4.66% [at 11.6 µM] | activity change, negative = cytotoxicity [3] 21.9% [at 11.6 µM] | activity change, negative = cytotoxicity [4] -1.16% [at 11.6 µM] | activity change, negative = cytotoxicity [5] 11% [at 11.6 µM]

CCCNCCOc1ccc(NC(=O)c2c[nH]c3c2C(=O)CCC3)cc1F
inactive: Potency [1] | Potency [2] | Potency [3] | Potency [4] | Potency [5]

O=C(Nc1cc(-c2ccccc2)nn1-c1ccccc1F)c1ccc([N+](=O)[O-])cc1
inactive: Potency [1] | Potency [2] | Potency [3] | Potency [4] | Potency [5]

CC(CNS(=O)(=O)C(C)C)c1ccc(-c2ccc(C#N)cc2)cc1 (stereo not drawn)
inactive: Potency [2] | Potency [4]
active: Potency [1] 10 µM | Potency [3] 8.91 µM

C=C1C[C@]23C[C@@]1(O)CC[C@H]2[C@@]12C=C[C@H](O)[C@@](C)(C(=O)O1)[C@H]2[C@@H]3C(=O)O
inactive: Potency [1] | Potency [2] | Potency [3] | Potency [4] | Potency [5]

CC(=O)[C@@H]1C[C@H](C(C)(C)O[C@@H]2O[C@H](CO)[C@@H](O)[C@H](O)[C@H]2O)CC[C@@]2(CO)OC(=O)C[C@@H]12
inactive: Potency [1] | Potency [2] | Potency [3] | Potency [4] | Potency [5]

Cc1oc2nc3c(c(NC(=O)CN4CCCC4=O)c2c1C)CCCC3
inactive: Potency [1] | Potency [2] | Potency [3] | Potency [4]

COc1cc(Nc2nc3ccccc3nc2NS(=O)(=O)c2cccc(NC(=O)c3ccc(C)c(OC)c3)c2)cc(OC)c1
inactive: Potency [1] | Potency [2] | Potency [3] | Potency [4] | Potency [5]

CCc1cccc2c3c([nH]c12)[C@@](CC)(CC(=O)O)OCC3
inactive: Potency [1] | Potency [2] | Potency [3] | Potency [4] | Potency [5]

C/C(=C\CC[C@H](CO)[C@@H]1CC[C@]2(C)C3=C(CC[C@@]12C)[C@@]1(C)CCC(=O)C(C)(C)C1CC3)C(=O)O (stereo partly drawn)
inactive: Potency [1] | Potency [2] | Potency [3] | Potency [4] | Potency [5]

C=C1CC/C=C(/CO)C(=O)C[C@@H]2[C@@H]1C[C@@]2(C)COC(C)=O
inactive: Potency [1] | Potency [2] | Potency [3] | Potency [4] | Potency [5]

COc1c2cc(c(O[C@@H]3O[C@H](CO)[C@@H](O)[C@H](O)[C@H]3O)c1OC)CCCCC(O)CCc1ccc(O)c-2c1 (stereo partly drawn)
inactive: Potency [1] | Potency [2] | Potency [3] | Potency [4] | Potency [5]

COc1cccc(OC)c1-c1nc(C(=O)N[C@@H](CC(C)C)C(=O)O)cn1-c1ccnc2cc(Cl)ccc12
inactive: Potency [1] | Potency [2] | Potency [3] | Potency [4] | Potency [5]

CC(=O)OCC1=CCC2C(C)(C)CCCC2(C)C12CCC(C)(CC(=O)O)O2 (stereo not drawn)
inactive: Potency [1] | Potency [2] | Potency [3] | Potency [4] | Potency [5]

C/C(=C\CCC(C)CCO)C(=O)OC[C@H]1O[C@@H](O[C@@H]2OC=C(C(=O)O)[C@H]3CC[C@](C)(O)[C@@H]23)C(O)[C@@H](O)C1O (stereo partly drawn)
inactive: Potency [1] | Potency [2] | Potency [3] | Potency [4] | Potency [5]

CC1=CCC(O)C2(C)CCC3C(C)C(=O)OC3C12 (stereo not drawn)
inactive: Potency [1] | Potency [2] | Potency [3] | Potency [4] | Potency [5]

C=C1CCC2C(C)(C)CC(=O)CC2(C)C1CCC(C)CCO (stereo not drawn)
inactive: Potency [1] | Potency [2] | Potency [3] | Potency [4] | Potency [5]

COC(=O)C1=COC(O[C@@H]2O[C@H](COC(=O)/C=C/c3ccc(O)cc3)[C@@H](O)[C@H](O)[C@H]2O)C2C(CO)=CCC12 (stereo partly drawn)
inactive: Potency [1] | Potency [2] | Potency [3] | Potency [4] | Potency [5]

Nc1ncnc2c1c(COc1cccc(Cl)c1)nn2C1CCOCC1
inactive: Potency [1] | Potency [2] | Potency [3] | Potency [4] | Potency [5]

C=C1CCC2[C@](C)(CCC[C@]2(C)C(=O)O)[C@H]1CC/C(C)=C/C(=O)OC (stereo partly drawn)
inactive: Potency [1] | Potency [2] | Potency [3] | Potency [4] | Potency [5]
